Experimental data: PubChem BioAssay (Tox21)
Inconclusive results are not listed. Activity calls are given as the source filed them. The call rests on the fitted dose curve; in most records, active means well fitted activation curve with a large enough effect in the signal ratio in the repeat runs (not every such curve was filed as active); inconclusive means weak or mixed curves; inactive means flat fitted curve, though single readings scatter; the % refers to the signal ratio.
On the % scale 0 is the no-effect control and ±100 the full control effect.

Assay: qHTS assay to identify small molecule agonists of the TGF-beta/Smad signaling pathway (AID 1346859)
Settings: SBE-bla HEK293T, TGF-beta/Smad beta-lactamase reporter, 5 h; series mostly up to 76.8 µM; activation: at the top concentration
Excerpt: U.S. Tox21 Program National Center for Advancing Translational Sciences [NCATS] NIH Chemical Genomics Center [NCGC] U.S. Environmental Protection Agency [EPA] National Institutes of Environmental Health Sciences [NIEHS] National Toxicology Program [NTP] U.S. Food and Drug Administration [FDA] Tox21 Assay Overview: Transforming growth factor beta (TGF-beta) superfamily consists of a large number of structurally related dimeric proteins that act as hormones or local mediators in regulating a wide range of biological functions. This superfamily includes TGF-betas themselves, the bone morphogenetic proteins (BMPs) and the activins. These ligands induce oligomerization of serine/threonine receptor kinases and phosphorylate the cytoplasmic signaling molecules of Smad protein family. CellSensor SBE-bla HEK 293T cell line (Life Technologies, Carlsbad, CA), responsive to TGF-beta was used to screen Tox21 10K compound library for identification of agonists/antagonists of the Smad signaling pathway. This cell line contains a beta-lactamase reporter gene under control of the Smad binding element (SBE) stably integrated into HEK 293T cells.
Tox21 Assay Protocol Summary: SBE-bla HEK 293T cells were dispensed at 4,000/well in 6 uL of assay medium into black wall/clear-bottom 1536-well plates using a Multidrop Combi (ThermoFisher Scientific, Waltham, MA) dispenser. After the assay plates were incubated at 37 C and 5% CO2 for an overnight, 23 nL of compounds dissolved in DMSO, positive controls or DMSO only was transferred to the assay plate by a Pintool station (Kalypsys, San Diego, CA). The assay plates were incubated at 37 C and 5% CO2 for 5 hr. One uL of LiveBLAzer B/G FRET substrate (Life Technologies) was added using a Flying Reagent Dispenser (Aurora Discovery, San Diego, CA) and the plates were incubated at room temperature for 2 hr. Fluorescence intensity (405 nm excitation, 460 nm and 530 nm emissions) was measured using an Envision plate reader (PerkinElmer, Shelton, CT).
In the case of `Nc1ccc(Cl)cc1Cl`, the outcome is reported as “inactive”. With `CCCCC(CC)COC(=O)c1ccc(N(C)C)cc1` (stereo not given) the outcome was “inactive”. In the case of `CC(=O)C1(C)CC2=C(CCCC2(C)C)CC1C` (stereo not given), the outcome is reported as “inactive”. With `CC(C)(C)NC(=O)[C@H]1CC[C@H]2[C@@H]3CC[C@H]4NC(=O)C=C[C@]4(C)[C@H]3CC[C@]12C` the “activation” value was -2.33% [at 35.3 µM] (inactive). In the case of `c1ccc2c(c1)c1cccc3ccc4cccc2c4c31`, the “activation” value is reported as 4.64% (inactive). With `C#C[C@]1(O)CC[C@H]2[C@@H]3CCc4cc(OC)ccc4[C@H]3CC[C@@]21C` the outcome was “inactive”. In the case of `CN1C(C(=O)Nc2ccccn2)=C(O)c2ccccc2S1(=O)=O`, the outcome is reported as “inactive”. In the case of `OC(CCl)CCl`, the outcome is reported as “inactive”. For `CC(C)Oc1ccc2c(=O)c(-c3ccccc3)coc2c1`, the outcome was “inactive”. For `CC1=CCC(C(C)(C)O)CC1` (stereo not given), the outcome was “inactive”. For `Cc1ncc[nH]1`, the outcome was “inactive”. In the case of `COC(C)COC(C)COC(C)CO` (stereo not given), the outcome is reported as “inactive”. With `c1ccc2sc(SSN3CCOCC3)nc2c1` the outcome was “inactive”. For `COC(=O)C1=C(C)NC(C)=C(C(=O)OCCN(C)Cc2ccccc2)C1c1cccc([N+](=O)[O-])c1` (stereo not given), the “activation” value was -2.66% [at 35.3 µM] (inactive). With `CNCCCC12CCC(c3ccccc31)c1ccccc12` the outcome was “inactive”. In the case of `CC(C)OC(=O)C(C)(C)Oc1ccc(C(=O)c2ccc(Cl)cc2)cc1`, the outcome is reported as “inactive”. With `CCOC(=O)C(C#N)=C(c1ccccc1)c1ccccc1` the outcome was “inactive”. With `COC(=O)CCC(=O)OC` the outcome was “inactive”. With `Cc1cccc(N(C)C(=S)Oc2ccc3ccccc3c2)c1` the outcome was “inactive”. In the case of `O=CCc1ccccc1`, the outcome is reported as “inactive”. With `CC(=O)c1ccccn1` the outcome was “inactive”. With `CCC(C)CO` (stereo not given) the outcome was “inactive”. In the case of `OC[C@H]1O[C@@H]2O[C@H]3[C@H](O)[C@@H](O)[C@@H](O[C@H]4[C@H](O)[C@@H](O)[C@@H](O[C@H]5[C@H](O)[C@@H](O)[C@@H](O[C@H]6[C@H](O)[C@@H](O)[C@@H](O[C@H]7[C@H](O)[C@@H](O)[C@@H](O[C@H]8[C@H](O)[C@@H](O)[C@@H](O[C@H]1[C@H](O)[C@H]2O)O[C@@H]8CO)O[C@@H]7CO)O[C@@H]6CO)O[C@@H]5CO)O[C@@H]4CO)O[C@@H]3CO`, the outcome is reported as “inactive”. In the case of `c1ccncc1`, the outcome is reported as “inactive”. For `C[C@]12CC[C@H]3[C@@H](CCC4=CC(=O)CC[C@@]43C)[C@@H]1CC[C@@H]2C(=O)CO`, the “activation” value was -5.59% [at 35.3 µM] (inactive). With `CC(C)OB(OC(C)C)OC(C)C` the outcome was “inactive”. In the case of `COC(=O)c1ccccc1`, the outcome is reported as “inactive”. In the case of `Cc1c(C(N)=O)cc([N+](=O)[O-])cc1[N+](=O)[O-]`, the outcome is reported as “inactive”. With `Cc1[nH]c(=O)c(C#N)cc1-c1ccncc1` the “activation” value was -3.1% [at 35.3 µM] (inactive). With `CC(C)OC=O` the outcome was “inactive”. In the case of `c1ccc2cc(Nc3ccc(Nc4ccc5ccccc5c4)cc3)ccc2c1`, the outcome is reported as “inactive”. In the case of `O=C(/C=C/C=C/c1ccc2c(c1)OCO2)N1CCCCC1`, the outcome is reported as “inactive”. With `O=[N+]([O-])c1ccc2c(c1)Cc1ccccc1-2` the outcome was “inactive”. In the case of `CCCCC(CC)COCC1CO1` (stereo not given), the outcome is reported as “inactive”. In the case of `Clc1nc(Cl)c(Cl)c(Cl)c1Cl`, the outcome is reported as “inactive”. With `CCCCCCCCCCCO` the outcome was “inactive”. In the case of `COc1ccc(C(=O)CC(=O)c2ccc(C(C)(C)C)cc2)cc1`, the outcome is reported as “inactive”. In the case of `CN(C)CCC=C1c2ccccc2CCc2ccccc21`, the outcome is reported as “inactive”. With `c1ccc(Nc2ccccc2)cc1` the “activation” value was 0.245% (inactive). In the case of `OCCO`, the outcome is reported as “inactive”.
